Reference: PubChem BioAssay AID602393 (Broad Institute, 2012)
About 7,000 (2%) of roughly 350,000 compounds were called active. Cut-off read from the data, not from the text of the source: active = activation above about 40%; inconclusive = no clear call, values can overlap the other calls; inactive = below that. The sample as a whole holds a higher share of actives than the screen did.

Test: raisers of Bmi1 knock-in reporter signal – mouse ES cells, Bmi1 luciferase knock-in, single point, esBAF inhibitor project, primary screen (AID 602393);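 note: 0% = median of the plate's neutral control wells and 100% = double that signal; a rise in the Bmi1 reporter signal indicates esBAF inhibition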
Settings: 24 h, at 12.5 µM, stronger effect = higher value, 100% = twice the neutral-well signal

| Structure (SMILES) | reporter increase |
| --- | --- |
| CN(C)CC(=O)Nc1ccc2c(c1)[C@H]1C[C@@H](CC(=O)NCc3ccccn3)O[C@@H](CO)[C@H]1O2 | -2.09% (inactive) |
| COc1ccccc1N1CCN(/N=C/c2ccc(O)cc2O)CC1 | 60.9% (active) |
| COCC#Cc1cnc2c(c1)C(=O)N([C@H](C)CO)C[C@H](C)[C@H](CN(C)Cc1ccc(-c3ccccc3)cc1)O2 | -4.32% (inactive) |
| Cc1ccc2[nH]c(=O)c(COC(=O)c3ccccn3)cc2c1 | -2.11% (inactive) |
| O=C(C[C@@H]1CC[C@H]2[C@@H](COC[C@@H](O)CN2S(=O)(=O)c2cccc(F)c2)O1)NCCCN1CCOCC1 | 2.86% (inactive) |
| COc1cccc(C(=O)NNS(=O)(=O)c2ccc(F)cc2)c1 | -2.92% (inactive) |
| C[C@@H]1CN([C@H](C)CO)S(=O)(=O)c2ccc(C3=CCCC3)cc2O[C@H]1CN(C)C(=O)CC1CC1 | -4.31% (inactive) |
| C[C@@H]1CCCCO[C@@H](CN(C)Cc2ccncc2)[C@@H](C)CN([C@@H](C)CO)C(=O)c2cc(N(C)C)ccc2O1 | 1.32% (inactive) |
| Fc1ccccc1COc1ccccc1CNCc1ccncc1 | 2.36% (inactive) |
| Cc1c(NC(=O)c2c([N+](=O)[O-])cnn2C)c(=O)n(-c2ccccc2)n1C | -3.74% (inactive) |
| Cc1cc(NC(=O)COc2ccccc2C#N)no1 | 70% (active) |
| CO[C@H]1CC[C@@H]2CCOc3c(C#N)cccc3C(=O)N(C)C[C@@H](OC)[C@H](C)C(=O)N(C)C[C@H]1O2 | 3.07% (inactive) |
| C[C@H](CO)N1C[C@H](C)[C@@H](CN(C)S(=O)(=O)c2ccc(Cl)cc2)Oc2ccc(NS(=O)(=O)c3cccs3)cc2CC1=O | 6.86% (inactive) |
| Cc1ccccc1S(=O)(=O)NCC[C@@H]1CC[C@H](NC(=O)C2CC2)[C@@H](CO)O1 | -5.25% (inactive) |
| O=C(Nc1ccc(N2CCOCC2)cc1)c1ccc(-c2ccccc2[N+](=O)[O-])o1 | 22.9% (active) |
| CN(C)C(=O)C[C@@H]1CC[C@@H](NS(=O)(=O)c2ccccc2)[C@H](CO)O1 | -9.26% (inactive) |
| Cc1cccnc1CC(C)NC(=O)c1cc(COc2cncc(Cl)c2)on1 (stereo not drawn) | 9.52% (inactive) |
| COc1ccc(Cc2nnc(NC(=O)Cc3cccs3)s2)cc1 | -12.5% (inactive) |
| CCCNC(=S)N1CCC(NC(=O)c2ccc(OC)cc2)CC1 | 4.39% (inactive) |
| CC1CCN(C(=O)COC(=O)c2cc(=O)[nH]c3ccccc23)CC1 | 60.1% (active) |
| CCOc1ccc(-n2c(SCC(=O)Nc3ccc(OC)cc3)nc3sc4c(c3c2=O)CCN(C)C4)cc1 | 1.84% (inactive) |

| Structure (SMILES) | reporter increase |
| --- | --- |
| COCC1CCN(C(=O)C2CCC(=O)N(CC3CCCCC3)C2)CC1 (stereo not drawn) | -0.459% (inactive) |
| COc1ccccc1C(=O)NCCC(=O)NC1=NCCS1 | 4.18% (inactive) |
| Cc1ccc(S(=O)(=O)NCC(=O)Nc2ccc3c(c2)OCCO3)cc1 | -6.84% (inactive) |
| Cc1ccc(S(=O)(=O)Nc2ccc3c(c2)C(=O)N([C@H](C)CO)C[C@H](C)[C@@H](CN(C)S(=O)(=O)c2cn(C)cn2)OCCCC[C@H](C)O3)cc1 | -6.8% (inactive) |
| COc1ccc(CN(C)C[C@@H]2OCCCC[C@H](C)Oc3ccc(NS(C)(=O)=O)cc3C(=O)N([C@@H](C)CO)C[C@H]2C)cc1 | -1.93% (inactive) |
| CC(C)c1c(C(=O)N/N=C/c2ccc(-c3ccccc3)cc2)nnn1-c1nonc1N | -2.09% (inactive) |
| O=C(NCCCn1ccnc1)c1ccccc1F | -2.18% (inactive) |
| COc1ccccc1-c1ccc2c(c1)O[C@H](CN(C)C(=O)c1cccnc1)[C@@H](C)CN([C@H](C)CO)S2(=O)=O | 0.986% (inactive) |
| CNC[C@H]1OCCCC[C@@H](C)Oc2ccc(NC(=O)c3ccccc3)cc2C(=O)N([C@@H](C)CO)C[C@H]1C | 9.15% (inactive) |
| N#CCC(=O)NC(=O)NCC1CC1 | 6.44% (inactive) |
| Cc1noc(C)c1NC(=O)Nc1ccc2c(c1)C(=O)N([C@H](C)CO)C[C@H](C)[C@H](CN(C)S(=O)(=O)c1cccs1)O2 | 1.55% (inactive) |
| C[C@H]1CCCCO[C@H](CN(C)C(=O)Nc2ccccc2)[C@@H](C)CN([C@@H](C)CO)C(=O)c2cc(NC(=O)Nc3ccc4c(c3)OCO4)ccc2O1 | 27% (inactive) |
| CCn1c(Cc2ccccc2)nnc1SCc1nc2ccccc2c(=O)[nH]1 | -5.17% (inactive) |
| Cc1ccc2nc(N3CCN(C(=O)c4ccco4)CC3)sc2c1 | 54.6% (active) |
| C[C@@H]1CCCCO[C@H](CN(C)S(C)(=O)=O)[C@@H](C)CN([C@@H](C)CO)C(=O)c2cc(NC(=O)CCC(F)(F)F)ccc2O1 | -0.325% (inactive) |
| Nc1cc(N)nc(SCc2cccc(F)c2)n1 | 65% (active) |
| O=C(NNC(=O)c1cc2c(s1)CCCC2)c1ccccc1 | 40.9% (active) |
| CC(=O)Nc1cccc(-c2csc(Nc3cccc(C)n3)n2)c1 | 51.5% (active) |
| COc1ccccc1C(=O)N1C[C@H]2[C@@H](c3ccccc31)[C@H](CO)N2C(=O)C1CC1 | -3.8% (inactive) |
| Cc1nc2ccccc2c(=O)n1NC(=O)c1ccc(Cl)c([N+](=O)[O-])c1 | 3.65% (inactive) |
| O=C(c1cccc([N+](=O)[O-])c1)N1CCN(C(=O)c2ccco2)CC1 | -1.81% (inactive) |

| Structure (SMILES) | reporter increase |
| --- | --- |
| O=C(C[C@@H]1CC[C@H]2[C@@H](COC[C@H](O)CN2C(=O)Nc2ccccc2)O1)NCc1ccccc1F | 4.71% (inactive) |
| S=C(NCCC1=CCCCC1)Nc1ccccc1 | 51.5% (active) |
| CCOC(=O)c1[nH]c(C)c(C(=O)OCC(=O)N2c3ccccc3CC2C)c1C (stereo not drawn) | -0.495% (inactive) |
| C[C@H](CO)N1C[C@H](C)[C@H](CN(C)C(=O)C2CCOCC2)Oc2ncc(-c3ccccc3F)cc2C1=O | -0.932% (inactive) |
| O=C(c1cccs1)N1CCCC(c2nc(-c3ccc(F)cc3)no2)C1 (stereo not drawn) | 51.6% (active) |
| C/C(=N\Nc1nncc2ccccc12)c1ccc(Cl)c([N+](=O)[O-])c1 | 50.9% (active) |
| COc1ccc(C(=O)COC(=O)C(O)c2ccccc2)c(OC)c1 (stereo not drawn) | 67.1% (active) |
| COc1ccc(-c2csc(Nc3ccc(O)cc3)n2)cc1 | 78.7% (active) |
| Cc1ccc(NC(=S)Nc2ccc(F)cc2)cc1 | 9.65% (inactive) |
| CC(=O)N1[C@@H](CO)[C@@H]2c3ccccc3N(S(=O)(=O)c3ccccc3)C[C@@H]21 | 0.543% (inactive) |
| C[C@H](O)C#Cc1cnc2c(c1)C(=O)N([C@@H](C)CO)C[C@H](C)[C@H](CN(C)C(=O)c1ccccc1)O2 | -2.39% (inactive) |
| C/C=C/c1cnc2c(c1)C(=O)N([C@H](C)CO)C[C@@H](C)[C@H](CN(C)Cc1cccc(C(=O)O)c1)O2 | -4.01% (inactive) |
| COC(=O)CSc1nc(C)c2ccc(OC)cc2n1 | -3.51% (inactive) |
| Fc1cccc(Cc2c(-c3ccc(Cl)cc3)nc3ccc(Cl)cn23)c1 | 7.58% (inactive) |
| O=C(C[C@H]1C[C@H]2c3cc(NC(=O)C4CCOCC4)ccc3O[C@H]2[C@@H](CO)O1)NCC1CC1 | 0.385% (inactive) |
| COC(=O)c1c(C)[nH]c(C(=O)NCCc2ccc(S(N)(=O)=O)cc2)c1C | -4.52% (inactive) |
| Cn1nnc2cc(C(=O)NCCC3=CCCCC3)ccc21 | -7.14% (inactive) |
| O=C(CN1CCOCC1)Nc1ccc(NC(=O)CN2CCOCC2)c(Cl)c1 | 3.57% (inactive) |
| C[C@@H]1CCCCO[C@H](CN(C)C)[C@H](C)CN([C@@H](C)CO)C(=O)c2cc(NS(=O)(=O)c3ccccc3)ccc2O1 | -0.305% (inactive) |
| Cc1ccc(C(=O)NC(=S)Nc2ccc(N3CCOCC3)cc2)cc1 | 5.69% (inactive) |
| O=C(C[C@H]1CC[C@H]2[C@@H](COC[C@@H](O)CN2CCC(F)(F)F)O1)NCc1ccc2c(c1)OCO2 | -0.0255% (inactive) |

| Structure (SMILES) | reporter increase |
| --- | --- |
| Clc1ccc(CN2CCCCCC2)cc1Cl | -0.902% (inactive) |
| Cc1ccc(C)c(S(=O)(=O)N2CCCOC2CNC(=O)C(=O)NC2CCCCC2)c1 (stereo not drawn) | 51.3% (active) |
| CCC(=O)Nc1ccc2c(c1)OC[C@@H](C)N(Cc1ccccc1OC)C[C@H](C)[C@H](OC)CN(C)C2=O | -1.32% (inactive) |
| COCCN(C[C@H]1[C@@H](c2ccccc2)[C@H](CO)N1C(=O)C1CCC1)C(C)=O | -2.98% (inactive) |
| COc1cccc(-c2cnc3c(NC(C)=O)cc(-c4cccc(NC(C)=O)c4)cn23)c1 | 6.31% (inactive) |
| CCC(=O)Nc1ccc2c(c1)OC[C@@H](C)N(CC1CC1)C[C@H](C)[C@H](OC)CN(C)C2=O | 2.9% (inactive) |
| O=C1c2ccccc2C(=O)N1CCOc1ccc(F)cc1 | 60.3% (active) |
| CN1C(=O)c2cc(NC(=O)Nc3ccccc3F)ccc2OC[C@H]2O[C@@H](CC(=O)Nc3cccc(Cl)c3)CC[C@@H]21 | 20.4% (inactive) |
| O=C(c1cc(-c2cccs2)on1)N1CCCCC1 | -2.46% (inactive) |
| CCc1ccc(/C=C2\SC(N3CCOCC3)=NC2=O)cc1 | 6.21% (inactive) |
| O=C(CNC(=O)c1cccs1)N/N=C/c1cccc(Br)c1 | -3.05% (inactive) |
| COc1cccc(NC(=O)CSc2nnc(-c3cccnc3)o2)c1 | 13.3% (inactive) |
| O=C(Cc1ccncc1)NCC[C@H]1CC[C@H](NC(=O)C2CC2)[C@H](CO)O1 | -2.52% (inactive) |
| COCC(=O)Nc1ccc2c(c1)[C@H]1C[C@H](CC(=O)NCc3ccccn3)O[C@H](CO)[C@H]1O2 | 0.452% (inactive) |
| CO[C@H]1CN(C)C(=O)c2cc(NC(=O)NC(C)C)ccc2OC[C@H](C)N(C(=O)CN(C)C)C[C@H]1C | -0.455% (inactive) |
| COc1ccc(-c2ccc([C@@H]3[C@@H](C#N)N(C(=O)C4CCCCC4)[C@H]3CO)cc2)cc1 | 9.6% (inactive) |
| C=C(C)CSc1nnc(-c2ccc(C)cc2)n1N | 57.8% (active) |
| O=C(C[C@@H]1C[C@H]2c3cc(NC(=O)NC4CCCC4)ccc3O[C@H]2[C@H](CO)O1)NCc1cc(F)ccc1F | 5.15% (inactive) |
| CCC(=O)N1C[C@@H](C)[C@H](OC)CN(C)C(=O)c2cc(NC(=O)c3cc(C)on3)ccc2OC[C@@H]1C | 6.47% (inactive) |
| C[C@@H]1CN([C@H](C)CO)C(=O)c2cc(C#CC3(O)CCCC3)cnc2O[C@H]1CN(C)Cc1ccncc1 | -2.58% (inactive) |
